# A selection: hits, their analogues and other compounds. The true share with any hit is near 5.2%.
# Sfp PPTase inh – Sfp phosphopantetheinyl transferase inhibition. Potency, µM, for inactives: largest response in the series, negative = inhibition, actives largely listed as inhibitors. 310,000 tested, 3.5% active. Biochemical Sfp PPTase activity, qHTS. Q9F4F7;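 further: the enzyme is Sfp with the accession as filed and its product quenches rhodamine fluorescence; potency means the concentration at half of the fitted maximal effect; 0% = enzyme reaction without inhibitor and -100% = no enzyme wells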
#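 Compounds were incubated with enzyme (final 15 nM) for 15 min at room temperature before substrate addition started the reaction. Fluorescence at 525 nm excitation, 598 nm emission was recorded immediately and after 30 minutes.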
# IDH1 R132H inh – human IDH1 R132H inhibition; O75874; IDH1-R132H enzyme, NADPH consumption, diaphorase/resazurin fluorescence; Potency, µM (doses to about 76.6 µM), without a hit: at the highest dose activity change, negative = inhibition, actives largely listed as inhibitors; 390,000 tested, 0.093% active; AID 602179; further: potency means the concentration at half of the fitted maximal effect; on the % scale 0 is the no-effect control and ±100 the full control effect; nearly all actives have a fitted effect of over 65% in size
#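 IDH1-R132H (0.5 ug/mL) preincubated 30 min with compound, then NADPH (0.016 mM) and alpha-KG (2 mM) added; 80 min at RT, pH 7.5. Remaining NADPH coupled via diaphorase/resazurin to fluorescence (540/590 nm); concentration-response curves normalized to no-enzyme control.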
# VDR inh – vitamin D3 receptor (human) inhibition | 400,000 tested, 0.93% active | P11473 | VDR-SRC2-3 peptide fluorescence polarization, 2 h | Potency, µM, for inactives: max response, negative = inhibition, hits mostly inhibitors; further: potency means the concentration at half of the fitted maximal effect; on the % scale 0 is the no-effect control and ±100 the full control effect
#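 Fluorescence polarization assay measuring small-molecule disruption of VDR binding to the coregulator peptide SRC2-3. Compounds were pin-transferred (23 nl) into the reagent mix and incubated 2 h at room temperature before reading.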
# TrxR1 inh – rat TrxR1 inhibition. 390,000 tested, 1% active. recombinant rTrxR1, NADPH fluorescence consumption, selenite substrate. O89049. Potency, µM (top dose mostly 114 µM), without a hit: at the top dose activity change, negative = inhibition, usual class: inhibitors; further: potency means the concentration at half of the fitted maximal effect; on the % scale 0 is the no-effect control and ±100 the full control effect; nearly all actives have a fitted effect of over 65% in size
# Target sequence (O89049 whole entry, looked up): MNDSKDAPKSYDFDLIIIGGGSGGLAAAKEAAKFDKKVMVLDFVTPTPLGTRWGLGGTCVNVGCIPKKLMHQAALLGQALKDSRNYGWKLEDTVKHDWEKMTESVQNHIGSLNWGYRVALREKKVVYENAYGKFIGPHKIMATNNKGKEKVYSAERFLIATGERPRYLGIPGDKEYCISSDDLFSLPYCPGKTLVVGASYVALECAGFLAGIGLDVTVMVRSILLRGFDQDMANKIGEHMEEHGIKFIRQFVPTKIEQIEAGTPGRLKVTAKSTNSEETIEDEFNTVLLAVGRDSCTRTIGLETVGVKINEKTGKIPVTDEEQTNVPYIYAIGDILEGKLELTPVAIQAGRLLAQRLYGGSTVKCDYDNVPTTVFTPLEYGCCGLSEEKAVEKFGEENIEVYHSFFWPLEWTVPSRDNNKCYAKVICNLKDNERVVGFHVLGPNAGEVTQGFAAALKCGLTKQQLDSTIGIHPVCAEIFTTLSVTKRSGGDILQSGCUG
#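 Rat TrxR1 (90 nM in the dispensed reagent) was pre-reduced with 400 uM NADPH for 5 min at room temperature, then incubated with compound for 15 min. After 400 uM selenite was added, NADPH fluorescence (Ex 340/Em 450 nm) was followed for 8 min.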
# TrxR1 substrate – substrates of rat thioredoxin reductase 1 | Potency, µM (highest dose often 114 µM), inactives show at the highest dose activity change, negative = substrate turnover | 390,000 tested, 0.01% active | purified TrxR1 substrate turnover, NADPH consumption readout | O89049; further: potency means the concentration at half of the fitted maximal effect; on the % scale 0 is the no-effect control and ±100 the full control effect; nearly all actives have a fitted effect of over 50% in size
#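 Rat TrxR1, dispensed at 90 nM, was prereduced with 400 uM NADPH (final) for 5 min at ~22 deg C, then incubated with compound 15 min before 400 uM selenite. A first-read NADPH fluorescence drop versus no-compound background flagged substrates.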
# PLK1 PBD inh – PLK1 (human) polo-box domain binding inhibition | AID 720504 | 360,000 tested, 2.8% active | Plk1 PBD binding of FITC phosphopeptide, fluorescence polarization | P53350 | Potency, µM, for inactives: max response, negative = inhibition, hits mostly inhibitors; further: potency means the concentration at half of the fitted maximal effect; series mostly up to about 57 µM; on the % scale 0 is the no-effect control and ±100 the full control effect; nearly all actives have a fitted effect of over 65% in size
# USP1 UbRho – validation of human USP1/UAF1 inhibitors; Potency, µM (series often up to 114 µM), for inactives: at the highest dose activity change, negative = inhibition, actives largely listed as inhibitors; AID 540327; 50 tested, 50% active; Ub-Rhodamine cleavage, fluorescence kinetic read; shares compounds with VDR inh
# VDR inh confirm – inhibits human vitamin D receptor, primary hit validation; 840 tested, 89% active; VDR-coactivator inhibition assay, qHTS confirmation; AID 602199; Potency, µM, hits mostly inhibitors; shares compounds with VDR inh; further: potency means the concentration at half of the fitted maximal effect
# VDR FP – confirmation of human VDR-coactivator binding inhibitors, fluorescein label. shares compounds with VDR inh. VDR-coactivator binding, fluorescein fluorescence polarization. Potency, µM (titrated, usually from 57.1 µM), without a hit: at the top dose activity change, negative = inhibition, usual class: inhibitors. 840 tested, 48% active. AID 602200; further: potency means the concentration at half of the fitted maximal effect
# VDR bla – confirmation of human vitamin D receptor inhibitors in reporter cells. shares compounds with VDR inh. VDR beta-lactamase reporter cells, FRET ratio; cells co-treated with VDR agonist LG190178. Potency, µM (titrated, usually from 46.1 µM), for inactives: at the highest dose activity change, negative = inhibition, usual class: inhibitors. 840 tested, 23% active; further: potency means the concentration at half of the fitted maximal effect; on the % scale 0 is the no-effect control and ±100 the full control effect
# VDR viability – counter-screen for vitamin D receptor inhibitors: cytotoxicity; Potency, µM (doses to about 48.3 µM), for inactives: at the top dose activity change, negative = cytotoxicity, hits mostly cytotoxic; shares compounds with VDR inh; cytotoxicity counter-screen, cell viability, qHTS; 840 tested, 18% active; AID 602204;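 further: potency means the concentration at half of the fitted maximal effect; plate controls were DMSO for no effect and high-concentration cycloheximide for full effect; nearly all actives have a fitted effect of over 75% in size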
# * hit, by the source's call; ? = inconclusive; . = no result given; [ ] = dose if it differs, or a comment. The call rests on the fitted dose curve; in most records, active means well fitted curve in the direction sought with a large enough effect; inconclusive means small, poorly fitted or top-dose-only effect, or another doubt; inactive means no such curve, though single readings can be large; an effect the other way counts as inactive or inconclusive.
SMILES,Sfp PPTase inh,IDH1 R132H inh,VDR inh,TrxR1 inh,TrxR1 substrate,PLK1 PBD inh,VDR inh confirm,VDR FP,VDR bla,VDR viability,others
Cc1ccnc(NC(c2cc(C)ccc2O)c2ccc3cccnc3c2O)c1 (stereo not drawn),.,.,16µM*,5µM*,3%,.,13*,11µM*,?,-29%,
Cc1ccccc1NC(=O)CSc1nc(-c2ccco2)nc2cc(=O)[nH]n12,.,-11%,-7%,-21%[57.1 µM],0%[57.1 µM],.,.,.,.,.,
COc1cccc(/C=C/C(=C2/C(=O)N(c3ccccc3)N=C2C)c2ccc(Br)cc2)c1OC,9%,0%,-17%,11%,6%[57.1 µM],-10%,.,.,.,.,
O=C(O)c1c(Cl)cccc1Nc1ccccc1,.,0%,-19%,19%,-3%,-23%,.,.,.,.,
C[C@H](CO)N1C[C@H](C)[C@H](CN(C)Cc2ccncc2)Oc2cc(-c3ccccc3F)ccc2S1(=O)=O,.,-1%,.,.,.,7%,.,.,.,.,
Cn1cnnc1SCC(=O)N1c2ccccc2-c2c(ssc2=S)C1(C)C,-15%,.,.,.,.,.,.,.,.,.,
O=C(NC1CCCCCC1)C(=S)N1CCCC1,15%,-6%,-7%,22%,-1%,-7%,.,.,.,.,
Cc1ccc(NC(=O)c2nc(S(=O)(=O)Cc3ccccc3F)ncc2Cl)cc1C,.,.,.,3.2µM*,-6%,.,3.2*,3.2µM*,9.2µM*,15µM*,
Cc1ccc(C(=O)/C=C\C(=O)c2ccc(C)cc2)cc1,1.8µM*,-1%,79µM*,5µM*,7%,6.7µM*,30*,?,?,22%,
CC1=C(C(=O)Nc2ccc([N+](=O)[O-])cc2)C(c2cccc(C(F)(F)F)c2)NC(=S)N1c1ccccc1 (stereo not drawn),14%,3%,-6%,?,-17%,-9%,.,.,.,.,
COC(=O)[C@H](C)NC(=O)c1cc2c(cn1)[nH]c1ccccc12,8.9µM*,12%,22µM*,-3%,23%,1.3µM*,3.4*,?,17%,-11%,
c1ccc(-c2ccc(C3=Nn4c(Cn5nnc6ccccc65)nnc4SC3)cc2)cc1,28µM*,0%,?,-5%,-6%[2.29 µM],4.7µM*,14*,10µM*,-9%,-9%,
CCOc1ccccc1C1N=C(c2ccc(OC)cc2)CC(c2ccccc2O)N1 (stereo not drawn),-1%,-4%,?,-12%,8%[57.1 µM],-18%,?,?,?,3%,
CN1C(=O)/C(=N\OC(=O)c2ccccc2Cl)c2ccccc21,-12%,-1%,?,10µM*,5%,2.7µM*,14*,16µM*,?,2%,

# Screening data from PubChem.
